In PubChem BioAssay (NCATS) one finds activation, Potency and viability data, which are given here for 26 compounds.

Several values for one entry are separate records, joined by “and”; a condition that tells them apart may be missing. Identical values can stand only once. Inconclusive results are not listed. Values without a mark were called inactive. Activity calls are given as the source filed them. Unless noted, the call rests on the fitted dose curve; in most records, active means well fitted curve in the direction sought with a large enough effect; inconclusive means small, poorly fitted or top-dose-only effect, or another doubt; inactive means no such curve, though single readings can be large; an effect the other way counts as inactive or inconclusive.

In assay [1] the target is Cellular tumor antigen p53 (Homo sapiens) (UniProt P04637). The assay is described as follows: Primary qHTS for small molecule compounds that upregulate eGFP-tagged delta133p53alpha (in N-terminal) cells. (AID 2060322).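 Further: series mostly up to about 56 µM; 0% = DMSO vehicle and 100% = reference activator; nearly all actives have a fitted effect of over 75% in size.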 The settings on record: NCI-H358 eGFP-delta133p53alpha fluorescence, 24 h; activation: stronger effect = higher value. An outline of the steps:
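NCI-H358 cells pre-induced 24 h with 10 ng/ml doxycycline to express N-terminal eGFP-delta133p53alpha, then dosed 24 h at 37C without doxycycline; fixed, Hoechst-stained, GFP intensity by laser scanning cytometry, normalized to DMSO (0%) and 57.5 uM 5-azacytidine (100%).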
Background: Quantitative high-throughput screening tests each substance at several concentrations.

The target of assay [2] is Aldehyde dehydrogenase, mitochondrial (Homo sapiens) (UniProt P05091). The assay is described as follows: qHTS for Inhibitors of the Aldehyde Dehydrogenase Family (ALDH2) Validation screens (AID 2061302; active means well fitted inhibition curve with a large enough effect; title and protocol of this record describe different tests; further: potency means the concentration at half of the fitted maximal effect).
Assay [3] shares this target. The assay is described as follows: qHTS for Inhibitors of the Aldehyde Dehydrogenase Family (ALDH2) Confirmatory screens (AID 2061303; active means well fitted inhibition curve with a large enough effect; title and protocol of this record describe different tests; further: on the % scale 0 is the no-effect control and ±100 the full control effect; nearly all actives have a fitted effect of over 45% in size).
For assay [4] the target is unchanged. Kind of assay: qHTS for Inhibitors of the Aldehyde Dehydrogenase Family (ALDH2) Primary screen (AID 2061308).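 Further: plate controls were vehicle for no effect and reference inhibitor for full effect; nearly all actives have a fitted effect of over 55% in size.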
Assay [5] has as its target Retinaldehyde dehydrogenase 3 (Homo sapiens) (UniProt P47895). The assay is described as follows: qHTS for Inhibitors of the Aldehyde Dehydrogenase Family (ALDH1A3) Confirmatory screens (AID 2061311). Further: potency means the concentration at half of the fitted maximal effect; nearly all actives have a fitted effect of over 60% in size.
For assay [6] the target is unchanged. The assay is described as follows: qHTS for Inhibitors of the Aldehyde Dehydrogenase Family (ALDH1A3) Validation screen (AID 2061312). Further: on the % scale 0 is the no-effect control and ±100 the full control effect; nearly all actives have a fitted effect of over 45% in size.
Assay [7] has as its target Retinal dehydrogenase 2 (Homo sapiens) (UniProt O94788). The assay is described as follows: qHTS for Inhibitors of the Aldehyde Dehydrogenase Family (ALDH1A2) Confirmation screens (AID 2061314). Further: potency means the concentration at half of the fitted maximal effect; nearly all actives have a fitted effect of over 65% in size.
The target of assay [8] is Retinaldehyde dehydrogenase 3 (Homo sapiens) (UniProt P47895). Kind of assay: qHTS for Inhibitors of the Aldehyde Dehydrogenase Family (ALDH1A3) Primary screen (AID 2061315).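 Further: plate controls were DMSO vehicle for no effect and reference inhibitor for full effect.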
Assay [9] addresses Aldehyde dehydrogenase 1A1 (Homo sapiens) (UniProt P00352). The assay is described as follows: qHTS for Inhibitors of the Aldehyde Dehydrogenase Family (ALDH1A1) Confirmatory screens (AID 2061316). Further: on the % scale 0 is the no-effect control and ±100 the full control effect; nearly all actives have a fitted effect of over 65% in size.
Assay [10] addresses Cellular tumor antigen p53 (Homo sapiens) (UniProt P04637). Kind of assay: Primary qHTS for small molecule compounds that upregulate eGFP-tagged delta133p53alpha (in C-terminal) cells. (AID 2060324).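 Further: 0% = DMSO wells and 100% = 57.5 µM 5-azacytidine.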 An outline of the steps:
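NCI-H358 cells pre-induced 24 h with 100 ng/ml doxycycline to express delta133p53alpha-eGFP, then dosed in doxycycline-free medium for 24 h at 37C. Fixed, Hoechst-stained; GFP intensity by laser scanning cytometry, normalized to DMSO wells.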

Assay [11] can be described thus: BET inhibitor-based combinations targeting novel dependencies in MECOM-rearranged (r) AML: OCI-AML3 cell line (AID 2202232). Further: nearly all actives have a fitted effect of over 35% in size. Further: potency means the concentration at half of the fitted maximal effect. The conditions noted are these: Potency: OCI-AML3 viability. An outline of the steps: (§1)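 Viability of cells (500 per well) is scored by luminescent CellTiter-Glo at 48 hr post-dosing. Eleven-point titrations are normalized to DMSO and empty controls and reduced to AUC values.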

Assay [12] in a line: BET inhibitor-based combinations targeting novel dependencies in MECOM-rearranged (r) AML: MV-4-11 cell line (AID 2202233). Further: nearly all actives have a fitted effect of over 45% in size. Further: potency means the concentration at half of the fitted maximal effect. An outline of the steps:
(§2)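 Using pin-tool transfer, drugs were added in 11 doses to cells (500/well), incubated 48 hr, and assessed with CellTiter-Glo. Z-AUC is a mean-centring transformation applied separately to each screened line.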

The nature of assay [13]: BET inhibitor-based combinations targeting novel dependencies in MECOM-rearranged (r) AML: HNT-34 cell line (AID 2202234). Further: nearly all actives have a fitted effect of over 35% in size. Further: potency means the concentration at half of the fitted maximal effect. An outline of the steps:
as §2

The nature of assay [14]: BET inhibitor-based combinations targeting novel dependencies in MECOM-rearranged (r) AML: UCSD-AML1 cell line (AID 2202235).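 Further: series mostly up to about 46 µM; plate controls were DMSO vehicle wells for no effect and blank wells for full effect; nearly all actives have a fitted effect of over 40% in size.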 An outline of the steps: as §2
Assay [15] is described as follows: BET inhibitor-based combinations targeting novel dependencies in MECOM-rearranged (r) AML: AML-191 cell line (AID 2202236; further: nearly all actives have a fitted effect of over 35% in size; further: potency means the concentration at half of the fitted maximal effect). An outline of the steps:
as §1

A short description of assay [16]: BET inhibitor-based combinations targeting novel dependencies in MECOM-rearranged (r) AML: AML-194 cell line (AID 2202237; further: nearly all actives have a fitted effect of over 40% in size; further: potency means the concentration at half of the fitted maximal effect). An outline of the steps:
as §1

The nature of assay [17]: BET inhibitor-based combinations targeting novel dependencies in MECOM-rearranged (r) AML: SET-2 cell line (AID 2202231).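 Further: plate controls were DMSO treated cells for no effect and wells without cells for full effect; nearly all actives have a fitted effect of over 35% in size.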 The conditions noted are these: SET-2 AML cells viability, CellTiter-Glo luminescence, 48 h; viability: stronger effect = lower value, series mostly up to about 46 µM. An outline of the steps: as §1
For orientation: Cellular ATP, detected with luciferase, serves as a proxy for viable cell number.

Sequence of Cellular tumor antigen p53 (Homo sapiens) (P04637 whole entry, looked up): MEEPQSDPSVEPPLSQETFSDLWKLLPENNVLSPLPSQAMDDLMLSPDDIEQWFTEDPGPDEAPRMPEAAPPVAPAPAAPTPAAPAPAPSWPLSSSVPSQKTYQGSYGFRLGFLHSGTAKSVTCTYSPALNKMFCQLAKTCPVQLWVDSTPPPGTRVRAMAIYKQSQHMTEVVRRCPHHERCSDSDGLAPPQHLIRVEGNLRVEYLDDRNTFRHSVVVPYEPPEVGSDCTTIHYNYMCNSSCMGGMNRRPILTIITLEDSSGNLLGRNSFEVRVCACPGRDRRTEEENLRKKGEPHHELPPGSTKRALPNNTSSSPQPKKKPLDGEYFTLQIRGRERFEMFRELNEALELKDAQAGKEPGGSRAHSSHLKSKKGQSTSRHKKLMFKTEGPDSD

Consider `CN(C)c1cc2c(Nc3ccc4c(cnn4Cc4ccccc4)c3)ncnc2cn1`, for which the activation in assay [1] is -35.7%. Besides, the Potency result in assay [2], in [3], in [4], in assay [6], in assay [8] and in [9] was “inactive” each time. The Potency in [5] is 10 µM (active); in assay [7] it was 0.283 µM (active).

In the case of `CO/N=C(\C(=O)N[C@@H]1C(=O)N2C(C(=O)O)=C(CSc3nc(=O)c(O)nn3C)CSC12)c1csc(N)n1` (some centres undefined), in [1], the activation is 4.05%. Further, the Potency entry in assay [10] and in assay [6] was “inactive” each time.

Regarding `CCCCCCCC/C=C\CCCCCCCC(=O)NCc1ccc(O)c(OC)c1`, in assay [1], the activation is -13% and -42.7%. Besides, the Potency result in assay [10] and in [6] was “inactive” throughout.

Turning to `CCn1cc(C(=O)O)c(=O)c2cc3c(cc21)OCO3`, the activation in assay [1] was 2.82% and -18.3%. For the same compound, the Potency result in assay [10] and in assay [6] was “inactive” in each case.

On to `S=c1[nH]c(-c2ccccc2)cn1-c1ccccc1`, for which the activation in [1] is -21.8%. For the same compound, the Potency entry in assay [10] and in assay [6] was “inactive” throughout.

As to `CC1(C)NC(=O)N(c2ccc([N+](=O)[O-])c(C(F)(F)F)c2)C1=O`, in assay [1], the activation was -8.47% and -2.88% and -17.8%. The Potency result in assay [10], in [6], in [11], in assay [12], in assay [13] and in assay [14] was “inactive” throughout. The Potency result in [15] and in assay [16] was “inactive” in each case.

On to `O=C1NC(=O)/C(=C/c2ccc3nccnc3c2)S1`, for which the activation in assay [1] is 18.2%. Further, the Potency result in [10], in [12], in assay [13], in assay [14], in [15] and in assay [16] was “inactive” each time. Also, the viability (as a rule, a read-out of living cells in per cent, often relative to untreated cells) in [17] was 113%.

With `O=c1c(-c2ccc(O)cc2)coc2cc(OC3O[C@H](CO)[C@H](O)[C@H](O)[C@H]3O)cc(O)c12` (some centres undefined), the activation in [1] is 21%. Further, the Potency in assay [2] was 44.7 µM (active).

In the case of `NNCCc1ccccc1`, in assay [1], the activation was 11.9% and 3.32% and -5.28%. Besides, the Potency result in assay [10], in assay [12], in assay [13], in assay [14] and in assay [16] was “inactive” throughout. The viability in [17] is 108%. Further, in [11], the Potency was 7.42 µM (active).

In the case of `N#C/C(=C\c1ccc(-c2cc(Cl)ccc2Cl)o1)C(=O)Nc1cccc2ncccc12`, the activation in assay [1] is -37.8%. Also, the Potency result in [2] is “inactive”.

As for `NC(=O)C1=CN(C2OC(COP(=O)(O)OP(=O)(O)OC[C@H]3O[C@@H](n4cnc5c(N)ncnc54)[C@H](OP(=O)(O)O)[C@@H]3O)C(O)C2O)C=CC1` (some centres undefined), the activation in assay [1] was -2.48%. The Potency entry in assay [10] and in assay [6] was “inactive” in each case.

For `Nc1ncnc2n[nH]c(Nc3ccc(F)cc3)c12`, the activation in assay [1] is 1%. Also, the Potency entry in assay [2], in [4], in [6] and in assay [8] was “inactive” in each case.

Turning to `C[C@](N)(Cc1ccc(O)c(O)c1)C(=O)O`, the activation in assay [1] was 3.95% and 1.83% and 6.56%. Moreover, the Potency entry in assay [10], in assay [11], in assay [13], in assay [14] and in [16] was “inactive” throughout.

On to `CC1=C(/C=C/C(C)=C/C=C/C(C)=C\C(=O)O)C(C)(C)CCC1`, for which, in [1], the activation is -30.1%. For the same compound, the Potency entry in [10], in [14] and in [16] was “inactive” in each case. Also, in assay [17], the viability was 102%. For the same compound, the Potency in [11] is 0.742 µM (active).

As to `CC[C@@H]1Cc2cc(O)ccc2C2=C1c1ccc(O)cc1C[C@H]2CC`, in assay [1], the activation is -56%. The Potency entry in [2] and in assay [6] was “inactive” in each case.

As to `O=C(O)c1ccccc1Nc1ccccc1`, the activation in assay [1] is -8.85%. Moreover, the Potency result in assay [2] and in assay [6] was “inactive” throughout.

Turning to `C=CCNc1ncnc2ccc(Br)cc12`, the activation in [1] is -43.6%. Moreover, the Potency result in assay [2] and in assay [6] was “inactive” throughout.

`CCN(CC)c1ncnc2c1ncn2[C@@H]1O[C@H](COP(=O)(O)OP(=O)(O)C(Br)(Br)P(=O)(O)O)[C@@H](O)[C@H]1O`: the activation in assay [1] is -18.4%. In addition, the Potency entry in assay [2] and in assay [6] was “inactive” each time.

For `C=C1C(=O)O[C@@H]2[C@H]3O[C@]3(C)CCC=C(C)CC[C@@H]12`, the activation in assay [1] is -45%. Also, the Potency entry in assay [2] and in assay [6] was “inactive” in each case.

Consider `CNCCCC12CCC(c3ccccc31)c1ccccc12`, for which the activation in assay [1] is -7.08% and 22.3% and 47.4%. Besides, the Potency entry in [2], in [4], in [6] and in assay [8] was “inactive” in each case. For the same compound, the Potency in [11] is 18.6 µM (active); in assay [12] it was 29.5 µM (active); in [13], 23.5 µM (active); in [15], 23.5 µM (active); in assay [16], 26.3 µM (active).

On to `CC1C(=O)N(C)C(=O)c2nc[nH]c21` (centres undefined), for which the activation in [1] is -19.1%. Moreover, the Potency result in assay [2] and in [6] was “inactive” each time.

With `OC[C@H]1O[C@@H](n2cnc3c(NC4CCCCC4)ncnc32)[C@H](O)[C@@H]1O`, the activation in assay [1] was 5.46%. The Potency result in [2] and in assay [6] was “inactive” each time.

Turning to `S=C(S)OC1CC2CC1C1CCCC21` (centres undefined), in assay [1], the activation was -23.4%. Besides, the Potency entry in [2] and in assay [6] was “inactive” each time.

As for `CN(C)CCCN1c2ccccc2Sc2ccc(Cl)cc21`, the activation in assay [1] was -15.3%. In addition, the Potency result in assay [2] and in assay [6] was “inactive” each time.

In the case of `NC/C=C\C(=O)O`, in assay [1], the activation is 28.9%. Besides, the Potency entry in [2] and in assay [6] was “inactive” each time.

On to `CN(C)C(=O)[C@H](O)[C@H](Cc1ccccc1)NC(=O)c1cc2cc(Cl)ccc2[nH]1`, for which the activation in assay [1] was -2.47% and -33.3% and 7.64%. In addition, the Potency entry in assay [2], in assay [4], in assay [6], in [8], in [14] and in assay [15] was “inactive” each time. In addition, in assay [16], the Potency entry is “inactive”. Further, the viability in [17] was 95.3%.
